Article PMC7862700, “An all-to-all approach to the identification of sequence-specific readers for epigenetic DNA modifications on cytosine”

Key:
Test in all cases: DAPPL (digital affinity profiling via proximity ligation, sequencing); 10 mM Tris-HCl pH 7.5, 50 mM NaCl, 1 mM DTT, 4% glycerol, room temperature, 30 min; GST-TFs on glutathione beads, 16-mer random dsDNA library, 0.1% formaldehyde crosslink after washing; high values mean tight binding
Conditions in all cases: protein: recombinant; tags: N-terminal GST; dsDNA, one strand shown
FLI1 = target: T1, FLI1 (Homo sapiens, UniProt Q01543 1-452)
T1 sequence: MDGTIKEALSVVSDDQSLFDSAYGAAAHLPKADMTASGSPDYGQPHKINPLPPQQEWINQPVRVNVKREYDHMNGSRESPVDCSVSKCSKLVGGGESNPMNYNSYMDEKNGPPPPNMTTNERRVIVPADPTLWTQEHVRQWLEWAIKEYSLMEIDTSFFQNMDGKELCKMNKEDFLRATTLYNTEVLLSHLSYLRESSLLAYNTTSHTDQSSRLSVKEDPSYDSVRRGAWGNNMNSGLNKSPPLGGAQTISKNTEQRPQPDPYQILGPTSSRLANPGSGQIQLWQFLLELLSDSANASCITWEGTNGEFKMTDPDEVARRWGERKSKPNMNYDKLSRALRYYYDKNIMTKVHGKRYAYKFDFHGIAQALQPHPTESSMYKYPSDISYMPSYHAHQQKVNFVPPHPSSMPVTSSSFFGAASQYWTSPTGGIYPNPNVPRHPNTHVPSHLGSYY
Method in brief: (§1)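 Pools were built from human transcription factors expressed in yeast as GST fusions, captured on glutathione beads and DNA-barcoded, along with a tag-only sample. Incubation with 200 nmole of a 16-mer random double-stranded DNA library lasted 30 min at room temperature in Tris/NaCl/DTT/glycerol buffer, and was followed by washing, 0.1% formaldehyde crosslinking, proximity ligation, PCR amplification and Illumina NextSeq500 sequencing. Binding signal is the quotient of each hexamer's read frequency for a factor and its frequency for the tag-only sample.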

ELK1 = target: T2, ELK1 (Homo sapiens, UniProt P19419 1-428)
T2 sequence: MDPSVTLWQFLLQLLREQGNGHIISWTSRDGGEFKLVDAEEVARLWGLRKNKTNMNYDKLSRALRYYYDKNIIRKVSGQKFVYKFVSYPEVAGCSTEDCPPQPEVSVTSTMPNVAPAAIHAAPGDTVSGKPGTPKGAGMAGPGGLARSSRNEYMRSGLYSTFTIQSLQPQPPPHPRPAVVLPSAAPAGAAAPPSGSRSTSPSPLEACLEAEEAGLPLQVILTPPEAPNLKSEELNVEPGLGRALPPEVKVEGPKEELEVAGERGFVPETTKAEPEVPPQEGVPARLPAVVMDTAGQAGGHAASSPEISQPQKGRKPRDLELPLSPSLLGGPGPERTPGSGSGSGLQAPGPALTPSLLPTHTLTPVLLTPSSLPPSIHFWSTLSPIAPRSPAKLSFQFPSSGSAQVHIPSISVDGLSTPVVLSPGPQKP
Method in brief: as §1

GABPA = target: T3, GABPA (Homo sapiens, UniProt Q06546 1-454)
T3 sequence: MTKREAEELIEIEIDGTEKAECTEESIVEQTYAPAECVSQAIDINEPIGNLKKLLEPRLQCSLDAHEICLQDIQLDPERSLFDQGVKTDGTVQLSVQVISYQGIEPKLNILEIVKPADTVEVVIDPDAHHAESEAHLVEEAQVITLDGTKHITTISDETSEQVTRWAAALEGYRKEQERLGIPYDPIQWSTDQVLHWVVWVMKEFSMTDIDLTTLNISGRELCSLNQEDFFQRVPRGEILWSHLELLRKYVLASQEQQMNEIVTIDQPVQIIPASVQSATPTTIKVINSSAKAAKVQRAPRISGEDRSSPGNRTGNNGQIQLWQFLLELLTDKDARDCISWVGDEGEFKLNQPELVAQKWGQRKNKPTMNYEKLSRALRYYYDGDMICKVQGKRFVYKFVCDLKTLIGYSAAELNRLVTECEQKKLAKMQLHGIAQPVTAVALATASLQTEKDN
Method in brief: as §1

ERG = target: T4, ERG (Homo sapiens, UniProt P11308 1-479)
T4 sequence: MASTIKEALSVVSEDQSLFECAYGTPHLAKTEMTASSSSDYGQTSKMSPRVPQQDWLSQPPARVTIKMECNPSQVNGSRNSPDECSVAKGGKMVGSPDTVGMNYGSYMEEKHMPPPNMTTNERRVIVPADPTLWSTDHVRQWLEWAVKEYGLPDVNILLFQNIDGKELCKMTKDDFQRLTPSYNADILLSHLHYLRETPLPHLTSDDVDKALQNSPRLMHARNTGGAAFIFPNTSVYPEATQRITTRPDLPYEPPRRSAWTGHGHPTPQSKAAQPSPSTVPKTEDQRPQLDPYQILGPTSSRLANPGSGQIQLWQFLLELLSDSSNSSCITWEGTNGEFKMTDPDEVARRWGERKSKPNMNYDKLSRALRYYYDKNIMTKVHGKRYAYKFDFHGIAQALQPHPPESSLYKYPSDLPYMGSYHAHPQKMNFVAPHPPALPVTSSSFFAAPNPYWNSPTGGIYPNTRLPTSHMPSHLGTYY
Method in brief: as §1

ELF1 = ELF1 (Homo sapiens, UniProt P32519 1-619)
Sequence of ELF1 (P32519 whole entry): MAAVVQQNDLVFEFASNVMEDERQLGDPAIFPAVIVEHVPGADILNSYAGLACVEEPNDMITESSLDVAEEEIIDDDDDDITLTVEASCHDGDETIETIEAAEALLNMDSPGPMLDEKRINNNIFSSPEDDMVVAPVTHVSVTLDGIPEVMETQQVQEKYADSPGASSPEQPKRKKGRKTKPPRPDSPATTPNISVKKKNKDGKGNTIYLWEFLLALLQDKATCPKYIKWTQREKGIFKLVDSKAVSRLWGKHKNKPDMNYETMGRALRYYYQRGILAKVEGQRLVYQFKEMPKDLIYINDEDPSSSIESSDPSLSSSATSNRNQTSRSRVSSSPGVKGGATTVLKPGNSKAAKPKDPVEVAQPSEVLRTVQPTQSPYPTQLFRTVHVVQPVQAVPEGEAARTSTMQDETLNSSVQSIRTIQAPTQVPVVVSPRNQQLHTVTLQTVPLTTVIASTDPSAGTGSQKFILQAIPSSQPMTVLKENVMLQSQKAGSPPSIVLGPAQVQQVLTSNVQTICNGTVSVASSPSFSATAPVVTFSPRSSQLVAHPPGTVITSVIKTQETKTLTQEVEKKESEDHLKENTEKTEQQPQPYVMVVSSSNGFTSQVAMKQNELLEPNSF
Method in brief: as §1

EHF = target: T5, EHF (Homo sapiens, UniProt Q9NZC4 1-300)
T5 sequence: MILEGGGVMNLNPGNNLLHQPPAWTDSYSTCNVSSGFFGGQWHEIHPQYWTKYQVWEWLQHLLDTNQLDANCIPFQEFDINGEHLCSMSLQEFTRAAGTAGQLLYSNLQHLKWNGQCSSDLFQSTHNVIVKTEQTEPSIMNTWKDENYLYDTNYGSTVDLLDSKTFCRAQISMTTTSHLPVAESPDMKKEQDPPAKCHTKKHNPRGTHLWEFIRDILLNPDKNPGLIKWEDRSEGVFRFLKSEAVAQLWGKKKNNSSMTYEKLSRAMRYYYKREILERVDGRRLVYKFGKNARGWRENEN
Method in brief: as §1

SPI1 = SPI1 (Homo sapiens, UniProt P17947 1-270)
Method in brief: as §1

SPIB = SPIB (Homo sapiens, UniProt Q01892 1-262)
Sequence of SPIB (Q01892 whole entry): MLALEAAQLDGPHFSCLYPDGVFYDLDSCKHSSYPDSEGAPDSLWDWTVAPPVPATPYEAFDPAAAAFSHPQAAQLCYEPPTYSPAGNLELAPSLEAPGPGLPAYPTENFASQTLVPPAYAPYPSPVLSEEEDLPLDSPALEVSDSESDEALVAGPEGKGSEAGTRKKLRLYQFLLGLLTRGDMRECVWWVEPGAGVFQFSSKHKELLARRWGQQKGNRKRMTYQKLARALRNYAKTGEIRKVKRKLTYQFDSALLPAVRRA
Method in brief: as §1

ELK3 = target: T6, ELK3 (Homo sapiens, UniProt P41970 1-407)
T6 sequence: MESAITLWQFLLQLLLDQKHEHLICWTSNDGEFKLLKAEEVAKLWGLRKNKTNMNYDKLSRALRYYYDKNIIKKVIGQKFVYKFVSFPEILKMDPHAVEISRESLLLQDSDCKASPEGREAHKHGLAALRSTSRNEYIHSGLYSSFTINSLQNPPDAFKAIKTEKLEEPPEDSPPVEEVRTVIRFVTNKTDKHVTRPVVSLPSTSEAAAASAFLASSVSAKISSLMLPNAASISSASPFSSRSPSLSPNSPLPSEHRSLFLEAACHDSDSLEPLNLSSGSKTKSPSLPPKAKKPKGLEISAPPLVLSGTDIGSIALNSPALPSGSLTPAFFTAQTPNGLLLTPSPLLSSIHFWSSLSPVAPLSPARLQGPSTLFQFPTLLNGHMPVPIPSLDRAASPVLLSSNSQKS
Method in brief: as §1

ATTAAA
binding signal (FLI1): 1.14 fold enrichment (6-mer frequency, TF over GST control) | binding signal (ELK1): 1.1 fold enrichment (6-mer frequency, TF over GST control) | binding signal (GABPA): 1.16 fold enrichment (6-mer frequency, TF over GST control) | binding signal (ERG): 1.09 fold enrichment (6-mer frequency, TF over GST control) | binding signal (ELF1): 1.2 fold enrichment (6-mer frequency, TF over GST control) | binding signal (EHF): 1.14 fold enrichment (6-mer frequency, TF over GST control) | binding signal (SPI1): 1.13 fold enrichment (6-mer frequency, TF over GST control) | binding signal (SPIB): 1.19 fold enrichment (6-mer frequency, TF over GST control) | binding signal (ELK3): 1.16 fold enrichment (6-mer frequency, TF over GST control)
